Test results: PubChem BioAssay AID651644 (National Center for Advancing Translational Sciences (NCATS), 2012)
In all, about 360,000 compounds went through this assay and about 750 (0.21%) were called active. Roughly 2% stayed inconclusive and do not appear here. What follows is part of a selection rich in actives, with near analogues and random picks from the rest. A number with no mark means an inactive call. Calls come from the whole dose curve; as a rule, active = well fitted falling curve with a large enough effect; inconclusive = small, poorly fitted or top-dose-only effect; inactive = no such curve, though single readings can be large or run the other way.

Assay: qHTS Assay for Inhibitors of the HIV-1 protein Vpr; note: nearly all actives have a fitted effect of over 50% in size
Conditions: S. pombe RE007 Vpr strain, BacTiter-Glo ATP luminescence, 24 h; series mostly up to 92.2 µM; activity change, negative = less growth: at the top concentration
From the text: Human immunodeficiency virus type 1 (HIV-1), the causative agent of AIDS, contains a protein called viral protein R (Vpr) that plays an important role in the viral life cycle and the pathogenesis of HIV-1.
These Vpr specific activities include cytoplasmic-nuclear shuttling, induction of cell cycle G2 arrest and cell killing. The cytoplasmic-nuclear shuttling is believed to participate in nuclear transport of the proviral integration complex (PIC). The cell cycle G2 arrest induced by Vpr is thought to suppress human immune functions by preventing T cell clonal expansion and to provide an optimized cellular environment for maximal levels of viral replication. In addition, Vpr induces apoptosis, which may contribute to the depletion of CD4 T cells in HIV-infected patients. Since the Vpr-specific activities have been linked to such clinical manifestation of AIDS as activation of viral replication, suppression of host immune responses and depletion of CD4+ T-lymphocytes, identification of new molecular probes that can inhibit the Vpr activities could potentially provide a new approach to reduce Vpr-mediated detrimental effects in HIV-infected patients, and thus prolong patient's lives. Currently, there are no anti-Vpr drugs.
A fission yeast (Schizosaccharomyces pombe) model system for the Vpr studies has been developed which measures HIV-1 Vpr-induced cell death. This assay will be used for to screen the NIH Molecular Libraries Small Molecule Repository (MLSMR) identify small molecule HIV-1 Vpr inhibitors.
NIH Chemical Genomics Center [NCGC]
NIH Molecular Libraries Probe Centers Network [MLPCN]
Assay Submitter (PI): Richard Zhao, University of Maryland
The fission yeast RE007 strain was used, which carries a single integrated copy of HIV-1 vpr gene in the yeast chromosome. The starting culture was frozen stock 100ul of yeast RE007 in 150ml of *PMG+AL medium, Incubation in 30 degree plus 99% humidity for 18 hours. Next day dispensed 2.5ul of PMG+AL medium in each well to 1536 well white solid plate, then 23nL compound were delivered to each well using a pin tool. Check OD for overnight culture and add cell density at 0.01 for each well, incubation in 30 degree plus 99% humidity for 24 hours. After add 5 ul of *BacTiter/Glo detect reagent to each well at room temperature for 5 minutes then to red out results with Viewlux CCD camera.
% is set by controls: 0 for no effect and ±100 for the full control effect.

SMILES	Potency	activity change, negative = less growth
CC(=O)c1cccc(-n2nnnc2SCC(=O)NNC(=O)C2CCCCC2)c1	–	7.04%
O=C(NNC1CC(=O)N(c2cccc(Cl)c2)C1=O)c1cccnc1 (centres undefined)	–	-7.49%
COc1ccc(CN2C(=O)C(CC(=O)NCc3cccc4ccccc34)CC(C(=O)N3CCOCC3)=C2C)cc1 (centres undefined)	–	-10.7%
O=C(O)CCCn1cc(NC(=O)COc2cccc(Cl)c2)cn1	–	11.7%
CCC1Nc2ncnc(N3CCN(c4ccccc4)CC3)c2N(Cc2ccc(Cl)cc2)C1=O (centres undefined)	–	-10.5%
CCCn1cc(SCC(N)=O)c2ccccc21	–	-1.74%
CCCCn1c(N)c(N(CCC(C)C)C(=O)COC(=O)c2ccc(CC)cc2)c(=O)[nH]c1=O	–	27.2%
COc1ccc(N=C2C=CC(=O)O2)cc1	8.91 µM (active)	–
COc1ccccc1C(=O)NCc1nnc(SC(C)C(=O)Nc2nccs2)n1C (centres undefined)	–	2.26%
Cc1[nH]nc(SCC(=O)NCC(C)C)c1[N+](=O)[O-]	–	7.56%
O=C(N/C(=C/c1ccc(Cl)cc1)C(=O)N1CCCCC1)c1ccco1	–	0.0675%
O=C(Nc1ccccc1F)c1ccc(Cn2cc(Br)cn2)cc1	–	4.37%
Cc1ccc2c(Cl)c(C(=O)Nc3nn[nH]n3)sc2c1	–	2.79%
CC1(C)Cc2c(sc(NC(=O)C(=O)N3CCOCC3)c2C#N)CO1	–	-3.12%
C[C@H](NC(=O)c1ccccc1Cl)C(=O)OCC(=O)N1CCN(c2ccccc2)CC1	–	-11.8%
Cc1ccc(OCCCCc2c(C)n[nH]c2C)cc1	–	1.1%
O=C(NC(c1ccc(-c2ccccc2)cc1)c1cnccn1)C1CCN(CCOc2ccc(Cl)cc2Cl)CC1 (centres undefined)	–	-8.16% [at 18.4 µM]
CCOc1ccc2[nH]c3nc(SCC(=O)NC4CCCC4)nnc3c2c1	–	5.5%
COc1ccc(N2C(=O)CC(N3CCC(C(N)=O)CC3)C2=O)cc1 (centres undefined)	25.1 µM (active)	–
NC(=O)COC(=O)c1sc2cc(F)ccc2c1Cl	25.1 µM (active)	–
CC1CCc2c(sc3nc4n(c(=O)c23)CCS4)C1 (centres undefined)	12.6 µM (active)	–
Cc1ccc(S(=O)(=O)NCC(=O)N(CC(=O)NC(C)(C)C)Cc2cccs2)cc1	–	4.4%
COc1ccc(-c2ccc3c(c2)[C@@H]2C[C@H](N(C)S(=O)(=O)c4ccccc4)[C@H]([C@H](C)O)C(=O)N2CC3)cc1	–	0.603%
Cn1c(=O)cc(OCCCC(=O)N2CCN(c3ccccn3)CC2)c2ccccc21	–	8.93%
CCOc1ccc(C(=O)CCN2CCOCC2)cc1	39.8 µM (active)	–

SMILES	Potency	activity change, negative = less growth
CCOC(=O)c1ccc(-n2c(C)nc3c(cnn3-c3ccccc3C)c2=O)cc1	–	-1.39%
CCOc1ccc(C(C(=O)NCCOC)N(CCOC)C(=O)CCC(=O)Nc2ccccn2)cc1 (centres undefined)	–	-3.53%
CC(=O)Nc1ccc(/C=N/Nc2ccc(C(=O)c3c(C)cc4ccccn34)cc2[N+](=O)[O-])cc1	–	5.89%
S=C(Cc1ccc(Cl)cc1)N1CCOCC1	–	-11.5%
O=C(Nc1cccc2ccccc12)NC1CC1	–	-17%
O=C(OCC(=O)N1CCN(c2ccccc2)CC1)c1ccc([N+](=O)[O-])s1	39.8 µM (active)	–
Cc1nn(CC(=O)N2CCCCC2)c(=O)c2nn(-c3ccccc3)c(C)c12	–	-10.5%
CC(=O)c1ccc(N2Cc3ccccc3C2)cc1	–	-0.524%
O=C(/C=C/c1ccc(Cl)cc1)Nc1ccc(Br)cn1	–	-16.9%
CC(C)(C)S(=O)N1Cc2cc(C(=O)NCCCN3CCOCC3)nc(-c3cccc(-c4cc5ccccc5o4)c3)c2[C@H]1CCO (some centres undefined)	–	-1.2%
CCOc1ccc(NC(=O)c2ccc(NC(=O)C3CCCO3)cc2)cc1 (centres undefined)	–	2.63%
CC1=C(C(=O)Nc2ccccc2)S(=O)(=O)CCO1	–	14.7%
C=CS(=O)c1sc(Cl)c(N2CCOCC2)c1[N+](=O)[O-] (centres undefined)	12.6 µM (active)	–
COc1ccc(C(O)C(O)(C(=O)OC(C)C)c2ccc(C)cc2)cc1 (centres undefined)	–	2.24%
O=C(NCC1CCCCC1)c1cc(S(=O)(=O)N2CCCCC2)ccc1N1CCOCC1	–	-20.1%
O=[N+]([O-])c1ncc(Br)cc1Nc1ccccc1	–	-26.1%
CN(C)CCOC(=O)C(c1ccccc1)C1(O)CCCC1 (centres undefined)	–	0%
COc1cccc(NCCC(=O)c2cccc([N+](=O)[O-])c2)c1	–	-24.8%
COc1ccccc1N1CCN(S(=O)(=O)c2ccc3c(c2)NC(=O)CS3)CC1	–	-1.45%
CCc1noc(C)c1C(=O)OCC(=O)c1ccc(NC(=O)CC(C)C)cc1	–	-10.5%
COC1=CC(=O)OC(c2ccc(OC)cc2)C1 (centres undefined)	–	3.06%
O=C(CN1CCc2cc3c(cc2C1)OCCCO3)Nc1ccccc1	–	4.55%
CCOC(=O)c1sc(C)c2c1NC(C)(c1cccc3ccccc13)NC2=O (centres undefined)	–	29.2%
CN(C)S(=O)(=O)c1ccc2oc(SCC(=O)Nc3ccccc3F)nc2c1	–	20.8%
O=C(NCc1nnnn1-c1ccc(Cl)cc1)c1ccc([N+](=O)[O-])o1	–	5.28%

SMILES	Potency	activity change, negative = less growth
COc1ccc(N2CCN(C3CC(=O)N(c4ccc5c(c4)OCCO5)C3=O)CC2)cc1 (centres undefined)	–	13.6%
COc1ccc(-c2csc3nc(-c4ccccc4F)oc(=O)c23)cc1OC	–	26.5%
O=C(CC1OC(=O)c2ccccc21)NC1CCCCC1 (centres undefined)	–	-24.1%
CCc1cccc(C)c1NS(=O)(=O)c1cc(Br)cnc1N	–	4.12%
CCC(Oc1ccccc1C)C(=O)Nc1ccc(S(=O)(=O)Nc2cc(C)on2)cc1 (centres undefined)	–	-2.84%
Cc1ccc(S(=O)(=O)N(CC(O)CN2C(=O)NC(C)(C)C2=O)c2cccc([N+](=O)[O-])c2)cc1 (centres undefined)	–	51.3%
COc1ccc(C(=O)Nc2ccccc2C(=O)N/N=C/c2ccccc2OC)cc1	35.5 µM (active)	–
CN(C)NC(=O)C(NC(=O)c1ccc(N)cc1)C12CC3CC(CC(C3)C1)C2 (centres undefined)	–	-5.22%
O=C(Nc1ccc(S(=O)(=O)N2CCc3ccccc3C2)cc1)c1ccccc1	–	-4.11%
CC[C@]1(C(=O)OC)[C@H]2C(=O)N(C)C(=O)[C@H]2[C@H]2CN(C)C(=NCc3ccccc3)N21	–	-7.99%
NC1=C([N+](=O)[O-])C(c2ccccc2)C2=C(CCCC2=O)O1 (centres undefined)	–	1.87%
COc1ccc(-c2cc(C3CCN(c4ncccc4[N+](=O)[O-])CC3)[nH]n2)cc1	–	12%
CC1CCN(C(NC(=O)c2ccco2)C(=O)c2ccccc2)CC1 (centres undefined)	–	9.19%
Cc1nonc1C(=O)N/N=C/c1ccc(O)cc1	25.1 µM (active)	–
CSCCC(NS(=O)(=O)c1ccc2c(c1)oc(=O)n2C)C(=O)NC1CCCc2ccccc21 (centres undefined)	–	5.96%
CCOC(=O)C1=C(CC)Nc2ccccc2N=C1N	–	-6.54%
CCOC(=O)c1ccc(N2C(=O)CC(N(C)Cc3ccccc3)C2=O)cc1 (centres undefined)	12.6 µM (active)	–
CCSc1ccccc1C(=O)Nc1ccc2c(c1)OCO2	28.2 µM (active)	–
O=C(Nc1ccc(Br)cn1)c1ccc([N+](=O)[O-])o1	17.8 µM (active)	–
CCOC(=O)N(Cc1ccccc1)C1CC1	–	12.2%
O=C(O)c1cscn1	–	8.48%
CCOC(=O)C1=C(c2ccc(OC)cc2)C(=O)c2ccccc2C1=O	20 µM (active)	–
O=C(Nc1ccc(F)cc1)Nc1nnc([C@H]2C[C@H](O)[C@@H](CO)O2)s1	–	3.26%
O=C(O)COc1ccc(/C=N/O)cc1Br	–	3.56%
COc1cccc(CN2CCNC(=O)C2CC(=O)N(C)CCc2ccccn2)c1 (centres undefined)	–	-1.12%

SMILES	Potency	activity change, negative = less growth
O=C(CN(CC1CCCO1)C(=O)CNS(=O)(=O)c1ccccc1)NCc1ccccc1 (centres undefined)	–	10.6%
O=C1C=CC(=O)N1c1ccc(N2CCCCC2)cc1	2.82 µM (active)	–
CCCOc1ccc(NC(=O)CC2C(=O)N(C)C(=S)N2Cc2ccc3c(c2)OCO3)cc1 (centres undefined)	–	26.4%
O=C1CSC(=S)N1/N=C/c1ccc(O)c([N+](=O)[O-])c1	28.2 µM (active)	–
CCC1=C(OC(=O)N(CC)CC)N2C(=O)OC(=NCCc3c[nH]c4ccccc34)[C@]2(C)[C@H]2C1=CC[C@H]1C(=O)N(CC)C(=O)[C@H]12	–	5.02%
CC(C)OC(=O)c1ccc(NCc2cc(O)ccc2O)cc1Cl	28.2 µM (active)	–
NNc1cccc(C=Cc2ccccc2)cc1=O	28.2 µM (active)	–
O=C1NC(=O)N(c2ccccc2)C(=O)/C1=C/c1ccc([N+](=O)[O-])s1	28.2 µM (active)	–
COc1ccc(C(=O)C(OP(=O)(OC)OC)c2ccccc2OC)cc1 (centres undefined)	–	-2.08%
COc1ccc(C(C)NC(=O)C2CCCC2)cc1 (centres undefined)	–	16.1%
CCN(CC)S(=O)(=O)c1ccc(Cl)c(C(=O)NCCN2CCOCC2)c1	–	-8.37%
CC1c2nc3ccccc3n2C(CC(=O)NCCCN2CCOCC2)C(=O)N1Cc1ccccc1 (centres undefined)	–	-6.07%
COc1cccc2c1CCC(NC(C)=O)C2=O (centres undefined)	–	8%
COc1ccc(C2(C)NC(=O)N(CC(=O)c3ccc4c(c3)OCO4)C2=O)cc1 (centres undefined)	–	2.95%
COc1cc(/C=N\NC(=O)c2nonc2N)c(OC)cc1Br	–	3.53%
Cc1ccc(S(=O)(=O)N(CC(=O)Nc2cccnc2)c2ccc(Br)cc2)cc1	–	-3.78%
COc1cccc(C(C(=O)NC2CCCC2)N(C(=O)c2ccco2)c2cccc(C(C)=O)c2)c1OC (centres undefined)	–	-5.9%
O=S1(=O)CCOC[C@H](CC2CCCCC2)N1Cc1ccc(F)cc1	–	-0.533%
COC(=O)c1ccc(CNC(=O)c2ccc3oc(C(C)C)nc3c2)cc1	–	-1.64%
CCN(C(=O)COC(=O)/C=C/c1nc2ccccc2s1)C1CCS(=O)(=O)C1 (centres undefined)	–	-22.5%
Cc1ccccc1-n1nc(C)c2c1N=C1C(Cl)=CC(Cl)=CN1C2c1ccc(C(=O)O)cc1 (centres undefined)	–	-12%
O=C(Cn1nnc2ccccc2c1=O)Nc1cc(C(F)(F)F)ccc1N1CCOCC1	–	1.55%
CC(C)Nc1ncnc2c1ncn2[C@H]1CN(Cc2ccncc2)C[C@@H](CO)O1	–	1.71% [at 18.4 µM]
CSc1c(SCc2ccccc2)cnn(Cc2ccccc2)c1=O	–	8.78%
